From PubChem BioAssay AID651681 (Broad Institute, 2012)
Calls of active or inactive are those of the source.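 The calls were made as follows: active = compound with fitted CDK2 half-maximal potency at or below twice its top tested dose; inconclusive = flat curve near 30 to 70% inhibition, or poor fit; inactive = the rest.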

biological target: Cyclin-dependent kinase 2 (Homo sapiens) + Cyclin-A2 (Homo sapiens) (UniProt P20248+P24941); experiment: blockade of human CDK2 kinase activity – biochemical, dry powder, set 3, selectivity assay for Dyrk1A inhibitor project, dose response (AID 651681); settings: CDK2/cyclin A ADP-Glo luminescence, histone H1 peptide; series mostly up to 10 µM; inhibition: at the top concentration
Sequence (P20248 whole entry, looked up, one chain of several): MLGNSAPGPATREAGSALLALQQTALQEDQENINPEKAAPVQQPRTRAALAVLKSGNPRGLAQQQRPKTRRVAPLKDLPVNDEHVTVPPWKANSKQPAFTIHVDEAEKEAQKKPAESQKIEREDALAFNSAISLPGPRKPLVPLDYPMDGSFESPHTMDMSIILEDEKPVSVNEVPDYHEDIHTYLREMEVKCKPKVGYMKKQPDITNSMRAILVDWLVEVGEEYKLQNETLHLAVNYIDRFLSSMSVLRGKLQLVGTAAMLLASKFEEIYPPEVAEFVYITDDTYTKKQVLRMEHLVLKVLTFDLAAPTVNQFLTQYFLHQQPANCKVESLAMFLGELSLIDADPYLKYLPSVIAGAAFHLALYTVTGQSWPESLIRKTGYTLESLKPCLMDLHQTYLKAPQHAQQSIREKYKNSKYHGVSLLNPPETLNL

Compound	inhibition
Cc1ccc(S(=O)(=O)N(C)CC(=O)Nc2nc3ccc(Cl)cc3s2)cc1C	-1.34% (inactive)
CN(CC(=O)Nc1nc2ccc(Cl)cc2s1)S(=O)(=O)c1ccc(C#N)cc1	-6.67% (inactive)
CN(CC(=O)Nc1nc2ccccc2s1)S(=O)(=O)c1ccc(Cl)cc1	-5.95% (inactive)
CN(CC(=O)Nc1nc2ccccc2s1)S(=O)(=O)c1ccccc1	-6.04% (inactive)
COc1cccc(C2=Nn3c(nnc3-c3ccccc3)SC2)c1	7.13% (inactive)
COc1ccc2c(Cl)c(C(=O)NCc3cccnc3)sc2c1	-2.3% (inactive)
COc1ccc(C2=Nn3c(nnc3-c3cccnc3)SC2)cc1OC	7.94% (inactive)
COc1ccc2nc(NC(=O)C3CCCN(S(=O)(=O)c4cccc5nsnc45)C3)sc2c1 (configuration not stated)	-0.944% (inactive)
Clc1ccc(CSc2nc(Nc3ccc4c(c3)OCO4)c3ccccc3n2)cc1	1.9% (inactive)
CC(C)n1cnc2cc(NCc3cccc4ccccc34)ccc21	7.99% (inactive)
COc1ccc(OC)c(CNC(=O)c2sc3ccccc3c2Cl)c1	-6.17% (inactive)
COc1ccc(-c2csc(NC(=O)CSCC(=O)N3CCCC3)n2)cc1	-7.89% (inactive)
COc1ccc2nc(NC(=O)C3CCN(S(=O)(=O)c4cccc5nsnc45)CC3)sc2c1	2% (inactive)
COc1ccc(C2=Nn3c(nnc3-c3cccnc3)SC2)cc1	5.52% (inactive)
CCOc1ccc2nc(NC(=O)C3CCCN(S(=O)(=O)c4cccc5cccnc45)C3)sc2c1 (configuration not stated)	-2.57% (inactive)
COc1ccc2nc(NC(=O)C3CCN(S(=O)(=O)c4ccc(C)cc4)CC3)sc2c1	-2.31% (inactive)
C=CCn1cnc2scc(-c3ccc(OC)cc3)c2c1=O	-4.85% (inactive)
O=C(NCc1ccccc1)c1sc2ccccc2c1Cl	-4.08% (inactive)
COc1ccc2nc(NC(=O)C3CCN(S(=O)(=O)c4cccc5nonc45)CC3)sc2c1	-12.4% (inactive)
COc1ccc2nc(NC(=O)C3CCCN(S(=O)(=O)c4cccc5cccnc45)C3)sc2c1 (configuration not stated)	-13.3% (inactive)
COc1ccc(S(=O)(=O)N2CCCC(C(=O)Nc3nc4ccccc4s3)C2)cc1 (configuration not stated)	-4.81% (inactive)
CN(CC(=O)Nc1nccs1)S(=O)(=O)c1ccc(Cl)cc1	8.85% (inactive)
